Measured values reported in PubChem BioAssay AID1508600 (Functional Genomics Laboratory (NCATS/FGL), 2020).
Screen size: about 53,000 sequences; about 3,700 (7%) were called active. Shown is part of a subset that was picked to be rich in actives. Unmarked numbers belong to inactive results.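 How the source made its calls: active means gene knockdowns whose robust z-score for IL-1 alpha signal is at least 2 or at most -2, so actives lie on both sides; inactive means the rest.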

Assay: Components of the Cytosolic LPS Sensing Pathway: Gene Identification via Genome-wide siRNA Screen;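 further: robust z of the log signal after scaling to non-targeting control siRNA wells of the plate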
Details: RAW264.7 macrophages, IL-1a HTRF, actives lie on both sides, screened at 100 nM (by protocol), cells primed 5 h with Pam3CSK4 first
Method in brief: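 Supernatant IL-1a by HTRF from RAW264.7 cells primed with Pam3CSK4 (5 hours) and transfected with LipidA (24 hour) after 48h siRNA knockdown at 100 nM; cell viability checked with CellTiter-Glo.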

Sequence | z-score
GCCUAACCAACAAUUCUACTT against Oas1b | 1.61
GGCGAUCCUUACUCCAAUGTT against Zfp90 | 0.143
GCUGGUACAGCGUAUACCATT against Cep170b | -1.03
GGCGGCCUAUAUGAGGUUCTT against Cftr | 0.548
GGUGUUCUUGAAGUUUAUATT against Zfp157 | 0.579
GGAUUGCUGUAAAAUACAATT against Cdkn2aipnl | 2.16 (active)
GCAUGGAACAAGGUUGCUCTT against Pa2g4 | 1.84
GGACAACACAUUUGUGCUCTT against Sh2b2 | 0.209
GGGAAAGUCGAGCUUUUUCTT against Ifi44l | 0.0658
GCUCAUUCUCAAAGGCUUATT against Rdh12 | 0.659
CCCAGACGAGAACUGUAUCTT against Sqor | -0.0381
GCCUGACGAAGGUUUCUAUTT against Neo1 | -0.114
GCUCGUUCGCCUAGAAUUGTT against Mycbp | 0.529
GGCGUGAAGAAGUUUGAUGTT against Pklr | -0.431
GCUCAGUAAUCGCUGUCUATT against Olfr91 | -0.62
CCUUCCUUACCUACGUGAGTT against Nup88 | 1.71
CCUCGACAUCUAAUGAAGATT against 4933405O20Rik | -1.58
GGAGAUAAUAAUGAAGUCGTT against Sec11c | 0.353
GGCACUCUCAGCUUUUGACTT against Olfr2 | -2.43 (active)
GGCAGAACCCUUUGAUGACTT against Fos | -0.0931
CGUGUAAACGCAAUUAAAATT against Zfp870 | 0.272
GCCCUUUCCGUCUGAAAUCTT against Hydin | 2.06 (active)
GGCCUGGAUGAAUGAAAAGTT against Gins4 | 0.665
CGCUGUUUGUUCAAGAGGATT against Thbs1 | 1.05
GCUAACGAUAUUUAUCACGTT against Olfr385 | -0.474
GGAAGAAAGAAUUGAACUUTT against Add3 | 1.02
GGUUUGAGAAAUUGGACAUTT against Pou6f1 | 3.72 (active)

Sequence | z-score
GGAAUAUACCCUGAAACAUTT against Fam71d | 0.0244
GGCCAGAUAUUAUAAGAAATT against Gtdc1 | 0.332
GGACAUGGUACCACAGGAGTT against Tenm4 | 0.643
GGAGGUGUUAGAUUUUGACTT against Asrgl1 | -0.295
GGCAGACAGAGGGUAAAAATT against Slc24a1 | -0.956
GGAAUGGUUUGGUGAGUUUTT against Pramel1 | 0.859
GGAAAGAAUUGAAUACUCGTT against Gpr89 | -0.279
CCAAUUUACGACAAAUCGUTT against Entpd4 | -0.56
GGAGGUCAUCAACGUGCUATT against Nucb1 | -0.339
GGAGAAAAGGGUGCUGAAGTT against Ybx3 | 2.85 (active)
GGUGGUUAGAUCUUACGCUTT against Tmem184a | 4.37 (active)
GGGUAUAGAGUCAAUCUGATT against Gfm2 | -0.381
GGACAGAGGACAAGCAGAATT against Ghrl | -0.532
GCUGUUGUUUGCUAGCAAATT against Lipa | 0.973
GGGCUUCAACACUGAGAAGTT against Arl4d | -1.04
GGCAACAAAAAAAUCCCAATT against Cd160 | -0.647
GGCUAAAUUAUUGCGCAAATT against C1qbp | 2.34 (active)
GGCAACAGUAUUUAUGAAUTT against Sim2 | -0.45
GCAUCCUUGACCGAUACUATT against Psmb2 | -2.78 (active)
CCAAACCAGUGGAGUCCAUTT against Slc7a14 | -2.26 (active)
GGAUGAUGUGAUGAAGAUCTT against Fgfr4 | -0.0955
GCUGGUGAUGACGUGUAUCTT against Slc32a1 | 0.357
GGAAAAUGGCAGAAAUGAATT against Vps26a | -1.97
GGAUGUCUCCAUGAAGGAATT against Ccnb2 | -1.12
CCUGAAAAAAUUUAUCGCCTT against Pcgf3 | -0.363
GGUAAUGUUCUCCUUUGAATT against Dok1 | 4.89 (active)
GGCUGCUGUCAUUAUUUGUTT against Terf2 | -0.768
